Experimental findings from PubChem BioAssay (Tox21) are described below.

Assay [1] in a line: qHTS assay for small molecule agonists of the p53 signaling pathway (AID 651631; calls by dose curve; further: nearly all actives have a fitted effect of over 15% in size). In outline: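 Read-out is beta-lactamase FRET fluorescence measured 2 h after substrate addition at room temperature, in HCT-116 cells with a p53 response element-driven reporter exposed to compounds for 16 h at 37 °C.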
A short description of assay [2]: qHTS assay for small molecules that induce genotoxicity in human embryonic kidney cells expressing luciferase-tagged ATAD5 (AID 651632). Further: nearly all actives have a fitted effect of over 15% in size. In outline: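 Luminescent reporter readout, HEK293T ATAD5-luc line: 16 hr drug exposure (37C, 5% CO2) followed by Amplite, 30 min RT.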
Assay [3] in a line: qHTS assay for small molecules that induce genotoxicity in human embryonic kidney cells expressing luciferase-tagged ATAD5 - cell viability (AID 651634; calls by dose curve; further: nearly all actives have a fitted effect of over 25% in size). In outline: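 Viability read: CellTiter-Fluor fluorescence, 30 min at 37C. Cells: HEK293T, luciferase-tagged ATAD5. Exposure: 15.5 hr, 37C, 5% CO2, compound or DMSO vehicle.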
Assay [4] can be described thus: qHTS assay for small molecule disruptors of the mitochondrial membrane potential (AID 720635). Further: potency means the concentration at half of the fitted maximal effect. In short, it runs like this: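 HepG2 cells exposed to compound 1 hr at 37C, then Mito-MPS dye 30 min. Ratio read of aggregate (540/590 nm) versus monomer (490/535 nm) fluorescence.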
Assay [5] can be described thus: qHTS assay to test for compound auto fluorescence at 590 nm (red) in HepG2 cells (AID 720674). In outline: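 Fluorescence at 590 nm emission following 540 nm excitation was recorded from HepG2 wells one hour after compound transfer, with DMSO-only wells as vehicle and Rose Bengal sodium equivalency as the scale.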
The nature of assay [6]: qHTS assay to test for compound auto fluorescence at 535 nm (green) in HepG2 cells (AID 720675).
A short description of assay [7]: qHTS assay to test for compound auto fluorescence at 460 nm (blue) in HEK293 cells (AID 720678). In short, it runs like this: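 HEK293 cells (2,000/well, medium with 10% dialyzed FBS) attached 4-5 hr, then exposed to compound overnight at 37C, 5% CO2. Blue fluorescence read at 405/460 nm, with triamterene as reference fluorophore.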
Assay [8] is described as follows: qHTS assay to test for compound auto fluorescence at 590 nm (red) in HEK293 cells (AID 720679). In short, it runs like this:
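HEK293 cells (2,000/well, 10% dialyzed FBS) attached 4-5 hr, then dosed with compound or DMSO and incubated overnight at 37C, 5% CO2. Red fluorescence read at 540/590 nm, Rose Bengal sodium as reference fluorophore.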

Assay [9] is described as follows: qHTS assay to test for compound auto fluorescence at 535 nm (green) in HEK293 cells (AID 720680).
Assay [10] is described as follows: qHTS assay to test for compound auto fluorescence at 460 nm (blue) in HEK293 cell free culture (AID 720681). In short, it runs like this:
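Compounds were added to cell-free DMEM with 10% FBS and fluorescence read directly. The blue channel used 405 nm excitation and 460 nm emission, with triamterene as the reference fluorophore.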

Assay [11] is described as follows: qHTS assay to test for compound auto fluorescence at 535 nm (green) in HEK293 cell free culture (AID 720682). In short, it runs like this: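 Fluorescein serves as the green reference fluorophore; each compound's intrinsic emission at 535 nm (excitation 485 nm) is reported as an equivalent amount of that dye, measured in serum-containing DMEM without cells.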
Assay [12] in a line: qHTS assay to test for compound auto fluorescence at 590 nm (red) in HEK293 cell free culture (AID 720683). In outline: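 Cell-free wells of DMEM with 10% FBS received compound, and intrinsic fluorescence was read at excitation/emission 540/590 nm. Values expressed as equivalence to Rose Bengal sodium.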
Assay [13] is described as follows: qHTS assay to test for compound auto fluorescence at 590 nm (red) in HepG2 cell free culture (AID 720684). In outline:
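Compound was pinned into wells holding MEM with 10% FBS and no cells, and red fluorescence was read at Ex/Em 540/590 nm. Signal is expressed as auto fluorescence equivalency relative to Rose Bengal sodium.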

The nature of assay [14]: qHTS assay to test for compound auto fluorescence at 460 nm (blue) in HepG2 cell free culture (AID 720685). In short, it runs like this: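 Compound (23 nL) or DMSO pinned into cell-free MEM with 10% FBS; blue fluorescence read at 405/460 nm excitation/emission, expressed as auto-fluorescence equivalency to triamterene.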
Assay [15] in a line: qHTS assay to test for compound auto fluorescence at 535 nm (green) in HepG2 cell free culture (AID 720686).
Assay [16] in a line: qHTS assay to test for compound auto fluorescence at 460 nm (blue) in HepG2 cells (AID 720687). In outline: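 HepG2 cells in MEM with 10% FBS, attached overnight at 37 C, were exposed to compound or DMSO for 1 hr at 37 C, 5% CO2. Blue fluorescence was read at 405/460 nm, with triamterene as reference fluorophore.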
In assay [17] the target is Glucocorticoid receptor (Homo sapiens) (UniProt P04150). The assay can be described thus: qHTS assay to identify small molecule agonists of the glucocorticoid receptor (GR) signaling pathway (AID 720691; active means well fitted activation curve with a large enough effect in the signal ratio in the repeat runs, not every such curve was filed as active; the % refers to the signal ratio). In short, it runs like this: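 qHTS in GR-bla HeLa cells: 4 h settling at 37 C/5% CO2, 18 h compound incubation at 37 C, 2 h LiveBLAzer B/G FRET substrate at room temperature, fluorescence intensity measured.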

Assay [18] has the same target. The assay is described as follows: qHTS assay to identify small molecule antagonists of the glucocorticoid receptor (GR) signaling pathway (AID 720692; active means well fitted inhibition curve with a large enough effect in the signal ratio in the repeat runs, not every such curve was filed as active; the % refers to the signal ratio). In outline:
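Inhibition of glucocorticoid signalling is measured in HeLa cells with a GRE-controlled beta-lactamase reporter; cells are co-treated with compound and 5 nM dexamethasone (final) for 18 h before FRET substrate readout.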

Assay [19] can be described thus: qHTS assay for small molecule disruptors of the mitochondrial membrane potential - cell viability (AID 720634; calls by dose curve;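 further: human HepG2 liver cancer cells; series mostly up to about 83 µM; nearly all actives have a fitted effect of over 20% in size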). In short, it runs like this:
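HepG2, 1 hr compound, 37 C. ATP luminescence via CellTiter-Glo, 30 min RT, same well as m-MPI.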

SMILES strings stand for the structures. A number with no mark means an inactive call. Inconclusive results are not listed. Active and inactive are the calls of the source. Unless noted, the call rests on the fitted dose curve; in most records, active means well fitted curve in the direction sought with a large enough effect in the repeat runs; inconclusive means weak or mixed curves; inactive means no such curve, though single readings can be large; an effect the other way counts as inactive or inconclusive. Positions of bridges follow the written chain, without caps; N, C: chain ends. Non-standard residues stand in square brackets, D forms with d. Residues, ends and D or L forms follow the SMILES beside them. hArg = N=C(N)NCCCC[C@H](N)C(=O)O; Mpa = O=C(O)CCS
On the % scale 0 is the no-effect control and ±100 the full control effect.

Glucocorticoid receptor (Homo sapiens), sequence (P04150 whole entry, looked up): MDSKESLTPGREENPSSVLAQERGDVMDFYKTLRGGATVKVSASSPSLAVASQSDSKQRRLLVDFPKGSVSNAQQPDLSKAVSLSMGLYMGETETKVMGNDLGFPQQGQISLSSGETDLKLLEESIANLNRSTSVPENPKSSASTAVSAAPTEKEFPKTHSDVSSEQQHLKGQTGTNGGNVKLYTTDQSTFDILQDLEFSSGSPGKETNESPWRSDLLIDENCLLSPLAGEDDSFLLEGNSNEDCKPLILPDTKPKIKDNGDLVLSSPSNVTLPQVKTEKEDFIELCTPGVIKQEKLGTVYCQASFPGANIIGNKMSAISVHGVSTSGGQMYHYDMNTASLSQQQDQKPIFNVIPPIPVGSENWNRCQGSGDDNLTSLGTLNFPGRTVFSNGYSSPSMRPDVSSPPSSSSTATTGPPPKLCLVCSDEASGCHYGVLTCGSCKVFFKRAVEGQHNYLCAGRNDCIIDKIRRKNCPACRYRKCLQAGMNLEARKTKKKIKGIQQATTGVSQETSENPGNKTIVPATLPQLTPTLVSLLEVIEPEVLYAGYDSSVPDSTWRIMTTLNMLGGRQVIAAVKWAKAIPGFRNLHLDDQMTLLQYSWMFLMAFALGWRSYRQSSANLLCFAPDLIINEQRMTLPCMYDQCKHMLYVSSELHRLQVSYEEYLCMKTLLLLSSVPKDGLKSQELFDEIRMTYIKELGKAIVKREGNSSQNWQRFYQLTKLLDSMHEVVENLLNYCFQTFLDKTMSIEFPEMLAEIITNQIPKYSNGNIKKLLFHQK

In the case of `CCC(=O)c1c(O)cc(O)cc1O`, the result in [1], in assay [2], in [5], in assay [6], in [7] and in [8] was inactive. Moreover, the compound was called inactive in [9], in [10], in assay [11], in assay [12], in assay [13] and in assay [14]. In addition, the result in [15], in assay [16] and in assay [18] was inactive. In addition, the Potency entry in assay [3] and in assay [17] was “inactive” in each case. Moreover, the Potency in assay [4] is 11.9 µM (active).

As for `O=C[O][Al]([O]C=O)[O]C=O`, the compound was called inactive in assay [1], in assay [19], in assay [5], in assay [6], in assay [7] and in [8]. In addition, the result in assay [9], in [10], in [11], in assay [12], in assay [13] and in assay [14] was inactive. Besides, the outcome in assay [15], in [16] and in [18] was inactive. Also, the Potency entry in [17] was “inactive”.

Turning to `CN(C)CCCCl`, the result in assay [1], in assay [2], in assay [19], in assay [5], in assay [6] and in [7] was inactive. Moreover, the outcome in [8], in assay [9], in [10], in [11], in assay [12] and in [13] was inactive. The outcome in assay [14], in [15], in assay [16] and in assay [18] was inactive. The Potency result in assay [3], in [4] and in assay [17] was “inactive” each time.

Take `Cc1cccc(Cl)c1`: the compound was classed as inactive in [1], in assay [2], in [19], in assay [5], in assay [6] and in assay [7]. In addition, the compound was called inactive in assay [8], in [9], in [10], in [11], in assay [12] and in assay [13]. Moreover, the result in [14], in [15], in [16] and in assay [18] was inactive. In addition, the Potency entry in assay [3], in assay [4] and in [17] was “inactive” in each case.

As for `NC(=O)[C@@H]1CSSCCC(=O)N[C@@H](CCCCN=C(N)N)C(=O)NCC(=O)N[C@@H](CC(=O)O)C(=O)N[C@@H](Cc2c[nH]c3ccccc23)C(=O)N2CCC[C@H]2C(=O)N1` ([Mpa][hArg]GDWPC-NH2; disulfide 1-7), the result in assay [1], in assay [2], in assay [19], in [5], in assay [6] and in assay [7] was inactive. The compound was called inactive in assay [8], in [9], in assay [10], in assay [11], in assay [12] and in [13]. Moreover, the compound was classed as inactive in assay [14], in assay [15], in [16] and in assay [18]. For the same compound, the Potency result in [3], in assay [4] and in assay [17] was “inactive” in each case.

Turning to `CC(C)OC(=O)OCOP(=O)(CO[C@H](C)Cn1cnc2c(N)ncnc21)OCOC(=O)OC(C)C`, the compound was classed as inactive in assay [1], in [2], in assay [19], in assay [5], in assay [6] and in assay [7]. Also, the result in assay [8], in [9], in [10], in assay [11], in assay [12] and in assay [13] was inactive. The outcome in assay [14], in [15] and in [16] was inactive. Further, in assay [4], the Potency result was “inactive”.

Regarding `[O]=[Mo](=[O])=[O]`, the compound was called inactive in assay [1], in [2] and in [19]. Also, the Potency result in [3], in assay [4] and in assay [17] was “inactive” throughout. In addition, in assay [5], the fluorescence, relative to Rose Bengal was -0.0279% [at 18.6 µM]. Also, the fluorescence, % of fluorescein control was 0.0234% [at 18.6 µM] in [6] and -0.0406% [at 18.6 µM] in assay [15]. Moreover, the fluorescence, % of triamterene in assay [7] was 0.132% [at 18.6 µM]. The fluorescence, % of fluorescent control in assay [8] was 0.419% [at 18.6 µM]; in assay [10] it was 0.0055% [at 18.6 µM]; in [12], 0.0845% [at 18.6 µM]; in assay [14], 0.041% [at 18.6 µM]; in [16], 0.0613% [at 18.6 µM]. Also, the fluorescence, % of fluorescein in assay [9] is -0.0315% [at 18.6 µM]. Moreover, the activity change in assay [11] is 0.118% [at 18.6 µM]. The fluorescence, % of Rose Bengal in assay [13] was 0.0301% [at 18.6 µM].
